From PubChem BioAssay (NCATS) come the findings set out here.

Assay [1] in a line: Primary qHTS for inhibitors of La Crosse Virus (LACV) - induced cell death in SH-SY5Y cells (AID 1508616).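 Note: top concentration of the series differs between compounds; 0% = infected DMSO wells and 100% = uninfected DMSO wells; higher means more rescue of cells from virus-induced death.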 In short, it runs like this:
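SH-SY5Y cells (6000/well) plated 24 h, then given compounds by pin transfer and LACV at 0.01 MOI for 6 days at 37C. Viability measured by ATPLite luminescence, normalized to infected DMSO and uninfected DMSO.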
In general terms: qHTS replaces the single test concentration by a dilution series.

Assay [2] has as its target Calcium and integrin-binding protein 1 (Homo sapiens) (UniProt Q99828). The assay can be described thus: Primary qHTS for Identification of Calcium Integrin Binding Protein 1 (CIB1) Competitor (AID 1508620).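 Note: GST tagged CIB1 binding a fluorescein labelled alphaIIb integrin peptide tracer; top concentration of the series differs between compounds; % is set by controls: 0 for no effect and ±100 for the full control effect.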 In short, it runs like this:
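Fluorescence polarization competition: CIB1-GST (1 uM final) preincubated with compound 15 min at room temperature, then FITC-labeled alphaIIb peptide (100 nM final) added for another 15 min. Polarization read at Ex 480/Em 540.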

A short description of assay [3]: Primary qHTS for small molecule stabilizers of the endoplasmic reticulum resident proteome: Secreted ER Calcium Modulated Protein (SERCaMP) assay (AID 1508630). Note: % is set by controls: 0 for no effect and ±100 for the full control effect. In short, it runs like this:
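GLuc-SERCaMP-expressing SH-SY5Y cells, pretreated 16 h with compound, are challenged with thapsigargin to empty ER calcium stores; after 4 h, coelenterazine is added directly to the medium and luminescence is imaged.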

Assay [4] is described as follows: Primary qHTS for inhibitors of nuclear receptor binding SET domain protein 2 (NSD2) in an isogenic RCH-ACV NSD2 p.E1099K mutant (9B) (AID 1645876). Note: nearly all actives have a fitted effect of over 70% in size. Note: potency is the fitted concentration of half-maximal effect.
Assay [5] is described as follows: Primary qHTS for inhibitors of nuclear receptor binding SET domain protein 2 (NSD2) in an RCH-ACV wild type WT cells (2C) (AID 1645877). Note: nearly all actives have a fitted effect of over 70% in size. Note: potency is the fitted concentration of half-maximal effect.
Assay [6] deals with Cytochrome P450 2D6 (Homo sapiens) (UniProt P10635). Put plainly: Cytochrome P450 family 2 subfamily D member 6 (CYP2D6) small molecule antagonists: luciferase biochemical (cell-free) qHTS assay (AID 1645840; active = well fitted curve in the direction sought with a large enough effect in the repeat runs; an effect the other way counts as inactive or inconclusive; note: nearly all actives have a fitted effect of over 55% in size; note: potency is the fitted concentration of half-maximal effect; for activity change, negative = inhibition: series mostly up to about 57 µM; % is set by controls: 0 for no effect and ±100 for the full control effect). In short, it runs like this:
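P450-Glo luminescent screen: recombinant CYP2D6 enzyme–proluciferin substrate mix preincubated with compound 10 min at room temperature, then NADPH regeneration added for 1 h at room temperature. Detection reagent added for 20 min; luciferin light read as relative luminescence units.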

A short description of assay [7]: A High-Content qHTS Against Drug Library for the Identification of Small Molecules that Inhibit DYT1 Early Onset Primary Dystonia-Associated Cell Pathology (AID 1645839; calls by dose curve; note: potency is the fitted concentration of half-maximal effect). Put shortly:
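Readout: %pathology, the punctate EGFP-TorsinA distribution from imaging, as the primary channel and cell count as the toxicity counterscreen. HEK293 Flp-In cells expressing delE TorsinA were induced with tetracycline and treated with compound for 48 h.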

The target in assay [8] is Cytochrome P450 2C9 (Homo sapiens) (UniProt P11712). Put plainly: Cytochrome P450 family 2 subfamily C member 9 (CYP2C9) small molecule antagonists: luciferase biochemical (cell-free) qHTS assay (AID 1645842; active = well fitted curve in the direction sought with a large enough effect in the repeat runs; an effect the other way counts as inactive or inconclusive; note: nearly all actives have a fitted effect of over 55% in size; note: potency is the fitted concentration of half-maximal effect; for activity change, negative = inhibition: series mostly up to about 57 µM; % is set by controls: 0 for no effect and ±100 for the full control effect). In short, it runs like this: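 Luminescence, after 20 min with luciferin detection reagent, reflected CYP2C9 turnover during a 1 h NADPH-driven reaction at 37C. Enzyme-substrate mix contained 0.4% bovine serum albumin and was preincubated with compound 10 min at room temperature.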

The target of assay [9] is Rap guanine nucleotide exchange factor 3 (Homo sapiens) (UniProt O95398). Put plainly: Confirmatory qHTS for antagonist of cAMP-regulated guanine nucleotide exchange factor 3 (EPAC1) (AID 1645880).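 Note: plate controls were DMSO only for no effect and full effect of the ATA control for full effect; nearly all actives have a fitted effect of over 55% in size.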 In short, it runs like this:
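Nucleotide exchange uses 100 nM EPAC1, 250 nM RAP1B-BODIPY-GDP and 50 uM GDP, with compounds in a concentration-titration series. After 5 min at room temperature, fluorescence (480 nm ex/540 nm em) is read every 5 min for 30 min. Data are normalized to control ATA and DMSO.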

For assay [10] the target is unchanged. Put plainly: Confirmatory qHTS for agonist of cAMP-regulated guanine nucleotide exchange factor 3 (EPAC1) (AID 1645881).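 Note: EPAC1 catalysed release of BODIPY-GDP from Rap1B seen as fluorescence loss; 100% = effect of cAMP agonist control; nearly all actives have a fitted effect of over 75% in size.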
Assay [11] has as its target Rap guanine nucleotide exchange factor 4 (Homo sapiens) (UniProt Q8WZA2). Put plainly: Confirmatory qHTS for agonist of cAMP-regulated guanine nucleotide exchange factor 4 (EPAC2) (AID 1645884).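 Note: nucleotide exchange releases bodipy-GDP from Rap1 and this lowers its fluorescence; % is set by controls: 0 for no effect and ±100 for the full control effect; nearly all actives have a fitted effect of over 65% in size.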
Assay [12] shares this target. The assay can be described thus: Confirmatory qHTS for antagonist of cAMP-regulated guanine nucleotide exchange factor 4 (EPAC2) (AID 1645885). Note: potency is the fitted concentration of half-maximal effect; nearly all actives have a fitted effect of over 25% in size.

Molecules are shown by their SMILES. “And” between values parts separate entries of the source, which are not always exact repeats. Equal values may be shown once. Inconclusive results are not listed. More than one record can exist for a structure, and the calls need not agree. The source made the active and inactive calls. Unless noted, calls come from the whole dose curve; as a rule, active = well fitted curve in the direction sought with a large enough effect; inconclusive = small, poorly fitted or top-dose-only effect, or another doubt; inactive = no such curve, though single readings can be large; an effect the other way counts as inactive or inconclusive.

Chain of Calcium and integrin-binding protein 1 (Homo sapiens) (Q99828 whole entry, looked up): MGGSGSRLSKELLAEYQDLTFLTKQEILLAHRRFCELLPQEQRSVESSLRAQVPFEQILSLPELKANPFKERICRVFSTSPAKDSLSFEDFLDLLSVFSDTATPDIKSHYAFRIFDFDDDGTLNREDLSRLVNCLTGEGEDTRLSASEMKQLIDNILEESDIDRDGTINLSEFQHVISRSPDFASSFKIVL
Chain of Rap guanine nucleotide exchange factor 4 (Homo sapiens) (Q8WZA2 whole entry, looked up): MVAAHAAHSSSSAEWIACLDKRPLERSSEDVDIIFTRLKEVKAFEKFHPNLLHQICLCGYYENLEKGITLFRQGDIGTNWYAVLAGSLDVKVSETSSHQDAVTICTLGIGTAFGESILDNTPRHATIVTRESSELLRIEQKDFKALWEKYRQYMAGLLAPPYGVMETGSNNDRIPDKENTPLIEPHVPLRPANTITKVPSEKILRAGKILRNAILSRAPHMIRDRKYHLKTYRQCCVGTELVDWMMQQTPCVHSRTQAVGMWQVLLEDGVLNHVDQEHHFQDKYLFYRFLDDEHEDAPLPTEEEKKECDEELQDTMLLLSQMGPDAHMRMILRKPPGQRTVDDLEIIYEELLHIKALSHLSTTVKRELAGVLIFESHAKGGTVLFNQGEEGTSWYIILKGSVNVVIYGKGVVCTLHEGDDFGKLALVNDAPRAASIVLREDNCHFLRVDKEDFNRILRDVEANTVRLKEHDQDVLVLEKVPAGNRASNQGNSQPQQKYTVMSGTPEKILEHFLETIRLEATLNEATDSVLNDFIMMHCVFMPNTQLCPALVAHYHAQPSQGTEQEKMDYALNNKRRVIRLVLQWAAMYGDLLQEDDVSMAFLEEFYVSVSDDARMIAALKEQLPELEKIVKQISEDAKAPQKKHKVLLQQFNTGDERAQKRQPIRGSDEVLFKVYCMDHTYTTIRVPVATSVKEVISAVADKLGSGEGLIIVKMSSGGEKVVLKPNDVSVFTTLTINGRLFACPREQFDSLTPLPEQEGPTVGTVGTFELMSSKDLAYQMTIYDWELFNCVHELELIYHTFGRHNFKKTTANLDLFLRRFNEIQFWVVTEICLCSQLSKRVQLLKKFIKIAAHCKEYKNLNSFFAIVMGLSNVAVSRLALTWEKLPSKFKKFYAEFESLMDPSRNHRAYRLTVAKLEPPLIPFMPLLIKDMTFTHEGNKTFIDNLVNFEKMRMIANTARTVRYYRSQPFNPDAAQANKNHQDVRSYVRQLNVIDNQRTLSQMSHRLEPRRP
Chain of Cytochrome P450 2C9 (Homo sapiens) (P11712 whole entry, looked up): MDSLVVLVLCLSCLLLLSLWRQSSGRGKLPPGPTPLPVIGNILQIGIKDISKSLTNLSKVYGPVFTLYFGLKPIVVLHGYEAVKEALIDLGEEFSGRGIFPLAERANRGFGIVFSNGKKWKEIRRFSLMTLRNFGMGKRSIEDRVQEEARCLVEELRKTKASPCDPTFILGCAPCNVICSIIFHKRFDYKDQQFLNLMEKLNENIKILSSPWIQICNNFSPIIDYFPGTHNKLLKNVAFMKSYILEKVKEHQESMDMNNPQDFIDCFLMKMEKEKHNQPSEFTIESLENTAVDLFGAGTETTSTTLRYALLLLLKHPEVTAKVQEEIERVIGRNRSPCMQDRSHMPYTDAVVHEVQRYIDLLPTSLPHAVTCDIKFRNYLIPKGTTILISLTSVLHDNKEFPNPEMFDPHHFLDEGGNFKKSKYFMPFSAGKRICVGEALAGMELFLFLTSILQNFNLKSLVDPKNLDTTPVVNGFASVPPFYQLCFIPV
Chain of Cytochrome P450 2D6 (Homo sapiens) (P10635 whole entry, looked up): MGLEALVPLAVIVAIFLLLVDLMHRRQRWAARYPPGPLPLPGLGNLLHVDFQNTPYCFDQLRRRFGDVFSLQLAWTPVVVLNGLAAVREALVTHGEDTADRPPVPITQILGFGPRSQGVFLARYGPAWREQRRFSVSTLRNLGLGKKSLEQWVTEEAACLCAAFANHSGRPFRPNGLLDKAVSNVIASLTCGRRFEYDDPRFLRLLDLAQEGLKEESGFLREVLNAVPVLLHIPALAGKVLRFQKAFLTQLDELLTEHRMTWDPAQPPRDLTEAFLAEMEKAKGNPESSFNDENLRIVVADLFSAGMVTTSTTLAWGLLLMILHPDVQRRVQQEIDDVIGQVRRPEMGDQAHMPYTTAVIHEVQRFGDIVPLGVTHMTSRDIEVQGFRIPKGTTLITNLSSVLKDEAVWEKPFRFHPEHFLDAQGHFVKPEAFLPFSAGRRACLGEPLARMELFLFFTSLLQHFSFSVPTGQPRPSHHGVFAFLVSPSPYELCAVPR
Chain of Rap guanine nucleotide exchange factor 3 (Homo sapiens) (O95398 whole entry, looked up): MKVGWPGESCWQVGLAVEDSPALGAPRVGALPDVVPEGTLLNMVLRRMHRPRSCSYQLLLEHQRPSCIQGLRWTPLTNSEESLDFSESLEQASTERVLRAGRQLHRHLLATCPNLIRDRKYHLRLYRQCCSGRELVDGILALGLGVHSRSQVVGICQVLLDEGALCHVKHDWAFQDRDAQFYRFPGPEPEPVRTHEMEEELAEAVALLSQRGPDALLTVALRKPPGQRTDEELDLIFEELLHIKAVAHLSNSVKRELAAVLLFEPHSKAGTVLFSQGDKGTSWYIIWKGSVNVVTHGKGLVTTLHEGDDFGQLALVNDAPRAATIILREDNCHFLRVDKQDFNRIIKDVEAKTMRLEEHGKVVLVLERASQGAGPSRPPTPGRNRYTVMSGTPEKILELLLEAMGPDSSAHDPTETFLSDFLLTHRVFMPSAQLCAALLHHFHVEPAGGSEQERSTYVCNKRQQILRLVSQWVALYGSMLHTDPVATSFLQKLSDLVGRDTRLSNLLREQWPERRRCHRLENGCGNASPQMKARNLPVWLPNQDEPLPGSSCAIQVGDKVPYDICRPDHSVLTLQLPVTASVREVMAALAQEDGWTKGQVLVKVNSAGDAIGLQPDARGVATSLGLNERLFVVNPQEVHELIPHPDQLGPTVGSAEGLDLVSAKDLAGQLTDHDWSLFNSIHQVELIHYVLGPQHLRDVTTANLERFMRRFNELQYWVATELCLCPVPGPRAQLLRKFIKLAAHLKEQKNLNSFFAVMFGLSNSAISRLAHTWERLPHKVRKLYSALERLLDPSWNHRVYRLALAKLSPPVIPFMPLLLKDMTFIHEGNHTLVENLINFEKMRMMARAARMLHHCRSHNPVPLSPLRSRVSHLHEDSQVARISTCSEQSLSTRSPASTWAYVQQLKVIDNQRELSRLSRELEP

In the case of `CC(=O)OCC(=O)[C@@]12OC(C)(C)O[C@@H]1C[C@H]1[C@@H]3C[C@H](F)C4=CC(=O)C=C[C@]4(C)[C@@]3(F)[C@@H](O)C[C@@]12C`, the Potency result in assay [1], in assay [2], in [3] and in [4] was “inactive” in each case. Besides, the Potency in assay [5] was 0.9 nM (active) and inactive.
Regarding `CC(=O)OCC(=O)[C@@]1(OC(C)=O)[C@@H](C)C[C@H]2[C@@H]3C[C@H](F)C4=CC(=O)C=C[C@]4(C)[C@@]3(F)[C@@H](O)C[C@@]21C`, the Potency result in [1], in assay [2], in assay [3] and in assay [6] was “inactive” each time. For the same compound, the Potency in [5] is 18.8 nM (active).
Regarding `COc1cc(-c2ccc(=O)[nH]n2)ccc1OC(F)F`, the Potency entry in [1], in assay [2], in assay [3], in assay [4] and in assay [5] was “inactive” throughout.
`CCCCC(=O)O[C@]1(C(=O)CO)CC[C@H]2[C@@H]3CCC4=CC(=O)CC[C@]4(C)[C@H]3[C@@H](O)C[C@@]21C`: the Potency entry in [1], in assay [2], in [3] and in assay [6] was “inactive” in each case. Also, in [5], the Potency is 106 nM (active).
Take `O=c1[nH]c(=O)n([C@H]2CCCO2)cc1F`: the Potency result in assay [1], in [2], in [7], in assay [6], in assay [8] and in assay [4] was “inactive” throughout. Also, in assay [5], the Potency entry is “inactive”.
As to `C[C@H](O)C(=O)Nc1c(I)c(C(=O)NC(CO)CO)c(I)c(C(=O)NC(CO)CO)c1I`, the Potency entry in assay [1], in assay [2], in assay [7], in [6], in assay [8] and in [4] was “inactive” throughout. For the same compound, the Potency result in assay [5] was “inactive”.
For the compound `CC/C(=C(/CC)c1ccc(O)cc1)c1ccc(O)cc1`, the Potency result in assay [1], in assay [2], in assay [3] and in assay [4] was “inactive” each time. Also, in [5], the Potency is 10.6 µM (active) and inactive.
With `CN(C)CCCOc1nn(Cc2ccccc2)c2ccccc12`, the Potency result in assay [1], in assay [2] and in [3] was “inactive” each time. Besides, the Potency in assay [4] is 9.44 µM (active) and 25.8 µM (active); in assay [5], 10.6 µM (active) and 14.5 µM (active).
For the compound `NC(CO)(CO)CO`, the Potency result in [1], in [2], in [7], in assay [6], in assay [8] and in [4] was “inactive” each time. In assay [5], the Potency entry was “inactive”.
As for `CN1CCN(C(c2ccccc2)c2ccccc2)CC1`, the Potency result in assay [1], in [2], in assay [7], in assay [8], in [4] and in assay [5] was “inactive” throughout. Further, the Potency in assay [6] is 4900 nM (active).
In the case of `CCN(CC)CCOc1ccc(C(O)(Cc2ccc(Cl)cc2)c2ccc(C)cc2)cc1` (stereo unspecified), the Potency entry in assay [1], in [2] and in assay [3] was “inactive” throughout. The Potency in assay [6] is 617 nM (active); in [4], 5.31 µM (active); in assay [5], 2660 nM (active).
`CN(C)CC/C=C1/c2ccccc2COc2ccc(CC(=O)O)cc21`: the Potency result in assay [1], in assay [2], in assay [7], in assay [6], in [8] and in assay [4] was “inactive” throughout. The Potency result in assay [5] was “inactive”.
As to `CN(C)/N=N/c1nc[nH]c1C(N)=O`, the Potency result in assay [1], in assay [2], in assay [3], in assay [4] and in assay [5] was “inactive” throughout.
Take `CC(C)NC[C@@H](O)COc1cccc2ccccc12`: the Potency entry in assay [1], in assay [2], in assay [3] and in assay [8] was “inactive” throughout.
As for `CCOC(=O)OC(C)OC1=C(C(=O)Nc2ccccn2)N(C)S(=O)(=O)c2ccccc21` (stereo unspecified), the Potency result in assay [1], in assay [2], in assay [6], in [4] and in assay [5] was “inactive” each time.
With `COc1cc(C=C2CCC/C(=C\c3ccc(O)c(OC)c3)C2=O)ccc1O`, the Potency entry in [1] and in [2] was “inactive” each time. In addition, the Potency was 7080 nM (active) in [7], 0.237 µM (active) in assay [4] and 188 nM (active) in [5].
Turning to `Nc1ccc(/C=C/c2ccc(N)cc2S(=O)(=O)O)c(S(=O)(=O)O)c1`, the activity change in assay [1] was 5.33% [at 0.0343 µM] (inactive). The figures for the activity change, negative = inhibition in assay [2], in assay [6] and in assay [8] were -1.2% [at 1.07 µM] (inactive), 18.7% [at 0.91 µM] (inactive) and 13.7% [at 0.91 µM] (inactive), respectively. Further, the outcome in assay [4] and in assay [5] was “inactive [at 0.588 µM]” each time.
For `CC(C)N=C(N)/N=C(\N)Nc1ccc(Cl)cc1`, the Potency result in [1], in [2] and in assay [8] was “inactive” throughout. In assay [6], the Potency is 3090 nM (active).
`CC(O)C(=O)O` (stereo unspecified): the Potency entry in assay [1], in assay [3], in assay [7], in [8], in assay [4] and in [5] was “inactive” in each case. Also, the Potency in [6] was 12300 nM (active).
Take `O=C1OC(c2ccc(O)cc2)(c2ccc(O)cc2)c2ccccc21`: the Potency result in [1], in [2], in assay [9] and in assay [11] was “inactive” each time. The compound was called inactive in assay [10]. Moreover, the Potency in assay [12] was 24.8 µM (active) and 27.8 µM (active).
On to `Cc1ccc(Nc2c(F)cccc2Cl)c(CC(=O)O)c1`, for which the Potency result in assay [1], in assay [2], in assay [7] and in assay [5] was “inactive” throughout.
Take `COc1cccc(CCc2ccccc2OCC(CN(C)C)OC(=O)CCC(=O)O)c1` (stereo unspecified): the Potency entry in assay [1], in assay [2] and in assay [8] was “inactive” each time. Also, in assay [6], the Potency was 195 nM (active).
With `CCCCOc1cc(C(=O)NCCN(CC)CC)c2ccccc2n1`, the Potency entry in assay [1], in assay [2] and in assay [8] was “inactive” in each case. Also, the figures for the Potency in assay [6] and in [5] were 8710 nM (active) and 23700 nM (active), respectively.
As to `CCCCS(=O)(=O)N[C@@H](Cc1ccc(OCCCCC2CCNCC2)cc1)C(=O)O`, the Potency entry in assay [1], in [2], in assay [7], in assay [6], in assay [8] and in assay [4] was “inactive” in each case. In [5], the Potency entry was “inactive”.
Consider `C[C@H]1[C@H](NC(=O)/C(=N/OC(C)(C)C(=O)O)c2csc(N)n2)C(=O)N1S(=O)(=O)O` (stereo in doubt), for which the Potency result in assay [1], in assay [2], in assay [6], in assay [8], in assay [4] and in assay [5] was “inactive” each time.
Consider `CCN(CC)C(=O)/C(C#N)=C/c1cc(O)c(O)c([N+](=O)[O-])c1`, for which the Potency result in [1], in assay [2] and in assay [6] was “inactive” in each case. Moreover, in assay [8], the Potency was 43.6 nM (active).
With `C[C@]12CCC(=O)C=C1[C@@H]1C[C@@H]1[C@H]1[C@@H]3[C@@H]4C[C@@H]4[C@@]4(CCC(=O)O4)[C@@]3(C)CC[C@@H]12`, the Potency entry in assay [1], in assay [2] and in assay [8] was “inactive” in each case.
